Data from PubChem BioAssay (NCI).
The panel holds about 83,000 compounds, 20% with a hit somewhere; the sample as a whole holds those more often.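 Cells were grown in 96-well plates and exposed to the test compound at a single concentration for 48 hours; results are reported as percent growth, with values below 10 considered active.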 A number with no mark means an inactive call. Activity calls are given as the source filed them.

test system: MDA-MB-468 breast; test: NCI-60 one-dose screen, 48 h (100 = growth as untreated, 0 = no growth, -100 = all killed); conditions: 10 µM unless noted

| Structure (SMILES) | growth |
| --- | --- |
| Cc1ccc(C(=O)Cc2ccccc2)c(O)c1 | 117% |
| O=C(NCCCNc1cc(-c2cn(-c3ccccc3)nc2-c2cccc(O)c2)ccn1)Nc1cc(C(F)(F)F)cc(C(F)(F)F)c1 | 70.4% |
| COc1ccc(Cn2cc3c(c2-c2cc(OC)c(OC)c(OC)c2)CCCc2cnoc2-3)cc1 | 48.6% |
| C[N+]1(CCCCC[N+]2(C)CCCC2)CCCC1 | 117% |
| Cc1c(CC(=O)Nc2ccccc2)nnn1-c1ccccc1 | 117% |
| C#C[C@]1(O)CC[C@H]2[C@@H]3CC=C4c5sc(Nc6cc(OC)ccc6OC)nc5CC[C@]4(C)[C@H]3CC[C@@]21C | 9.15% (active) |
| CN(C)C(=O)OCc1ccc2c(Cl)cc(Cl)c(O)c2n1 | 27% |
| N#C/C(=N\Nc1ccc(F)cc1)C(=O)Nc1cc(-c2ccccc2)nn1-c1ccccc1 | -21% (active) |
| C=CCOC(=O)C1=C(C)NC(=O)NC1c1c(Cl)n(C)c2ccccc12 (centres undefined) | 106% |
| COc1ccc(-c2cc3c(nn2)-c2ccccc2C3=O)cc1 | -4.8% (active) |
| O=C1CSC(c2cn(-c3ccccc3)nc2-c2ccc(Cl)cc2)N1c1ccccc1 (centres undefined) | 104% |
| O=c1c2cc(F)ccc2sc2c(N3CCNCC3)nc3ccccc3c12 | -41.2% (active) |
| CN(C)CCNc1ccc2ncc(C#Cc3cncc(C(=O)Nc4ccc(CN5CCN(C)CC5)c(C(F)(F)F)c4)c3)n2n1 | -67.9% (active) |
| COc1ccc(C2CC(c3ccc(Nc4nc(NCCO)nc(N5CCOCC5)n4)cc3)=Nc3c(N)nc(N)nc3N2)cc1 (centres undefined) | 90.3% |
